The list is not random: actives were taken first. Their share in the collection is about 4.2%.
12-LOX inh – blocks human arachidonate 12S-lipoxygenase; P18054; purified 12hLO, xylenol orange hydroperoxide absorbance; Potency, µM (titrated, usually from 108 µM), for the others: at the highest dose activity change, negative = inhibition, hits mostly inhibitors; hit rate 1.1% among 580,000
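Hydroperoxide product was detected by ferrous iron/xylenol orange as the 573 to 405 nm absorbance ratio. Arachidonic acid at 40 uM (final) was turned over for 30 min at room temperature by 150 nM human 12hLO, pH 7.0 Hepes buffer, after 15 min compound preincubation.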
VDR inhibitor – vitamin D3 receptor (human) inhibition; VDR-SRC2-3 peptide fluorescence polarization, 2 h; Potency, µM, without a hit: max response, negative = inhibition, usual class: inhibitors; hit rate 0.93% among 400,000; AID 504847
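Inhibition of the VDR/SRC2-3 peptide interaction is quantified by fluorescence polarization. Compounds (23 nl, pintool) incubate with the reagents for 2 hours at ambient room temperature.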
Sfp PPTase inh – inhibitors of Bacillus subtilis Sfp phosphopantetheinyl transferase | Q9F4F7 | Biochemical Sfp PPTase activity, qHTS | Potency, µM, inactives show largest response in the series, negative = inhibition, actives largely listed as inhibitors | hit rate 3.5% among 310,000 | AID 1490;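 note: the enzyme is Sfp with the accession as filed and its product quenches rhodamine fluorescence; 0% = enzyme reaction without inhibitor and -100% = no enzyme wells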
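With Hepes-Na pH 7.6 buffer containing 10 mM MgCl2, Sfp (15 nM) modified BHQ-2-YbbR (12.5 uM) using rhodamine-CoA (5 uM). Two reads 30 minutes apart at 525/598 nm yielded each well's rate.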
PLK1 PBD inh – inhibitors of human PLK1 polo-box domain binding; P53350; hit rate 2.8% among 360,000; Plk1 PBD binding of FITC phosphopeptide, fluorescence polarization; Potency, µM, without a hit: max response, negative = inhibition, most hits filed as inhibitors; AID 720504; note: series mostly up to about 57 µM; nearly all actives have a fitted effect of over 65% in size
Target sequence (P53350 whole entry, looked up, the tested form may be a part): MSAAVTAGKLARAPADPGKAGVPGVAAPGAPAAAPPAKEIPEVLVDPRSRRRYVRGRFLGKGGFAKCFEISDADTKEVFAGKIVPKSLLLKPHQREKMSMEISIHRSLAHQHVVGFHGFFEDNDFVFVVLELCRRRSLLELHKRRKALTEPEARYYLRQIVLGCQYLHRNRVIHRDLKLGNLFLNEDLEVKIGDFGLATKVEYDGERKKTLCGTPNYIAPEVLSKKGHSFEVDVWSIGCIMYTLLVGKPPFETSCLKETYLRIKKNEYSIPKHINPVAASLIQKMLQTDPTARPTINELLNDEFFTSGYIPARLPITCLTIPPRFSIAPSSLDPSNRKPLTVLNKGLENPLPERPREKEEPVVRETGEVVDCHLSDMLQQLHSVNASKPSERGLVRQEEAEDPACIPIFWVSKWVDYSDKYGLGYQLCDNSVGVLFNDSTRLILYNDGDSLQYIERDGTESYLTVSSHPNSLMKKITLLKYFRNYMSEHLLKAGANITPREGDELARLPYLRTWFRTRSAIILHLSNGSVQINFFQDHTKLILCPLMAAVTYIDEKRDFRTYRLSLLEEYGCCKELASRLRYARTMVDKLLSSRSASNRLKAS
An asterisk follows results filed as active; ! = not confirmed by another sample; [ ] = another dose, or the depositor's remark. Calls come from the whole dose curve; as a rule, active = well fitted curve in the direction sought with a large enough effect; inconclusive = small, poorly fitted or top-dose-only effect, or another doubt; inactive = no such curve, though single readings can be large; an effect the other way counts as inactive or inconclusive. Unless noted, % is set by controls: 0 for no effect and ±100 for the full control effect; potency is the fitted concentration of half-maximal effect.

Screening Cc1noc(C)c1-c1cncnc1N1CCN(C)CC1 returned 12-LOX inh inconclusive, VDR inhibitor 32µM* and Sfp PPTase inh 5%.
Cc1nc(C(Cl)(Cl)Cl)nc2[nH]ccc(=O)c12 was read as 12-LOX inh -23%, VDR inhibitor 18µM*, Sfp PPTase inh 16% and PLK1 PBD inh 27µM*.
For CCCCN1C2=C(C(=O)CC(C)(C)C2)C(c2ccccc2)C2=C1c1ccccc1C2=O (stereo not given) the results were 12-LOX inh inconclusive, VDR inhibitor 0%, Sfp PPTase inh 56µM* and PLK1 PBD inh -1%.
Screening C=CCN(C(=O)CSc1nc2c(sc3ccccc32)c(=O)n1CCN(CC)CC)c1ccccc1 returned 12-LOX inh inconclusive, VDR inhibitor inconclusive, Sfp PPTase inh 50µM* and PLK1 PBD inh -9%.
`Cc1cccc(NC(=S)NC(=O)C(c2ccccc2)c2ccccc2)n1` gave 12-LOX inh 12%, VDR inhibitor 3% and PLK1 PBD inh -8%.
Screening CCc1nc(SCC(=O)c2cc(C)ccc2C)n[nH]1 returned 12-LOX inh 0%, VDR inhibitor inconclusive, Sfp PPTase inh 56µM* and PLK1 PBD inh inconclusive.
Screening CC(=O)c1cccc(NC(=O)CN2CCN(Cc3ccccc3)CC2)c1 returned 12-LOX inh inconclusive, VDR inhibitor -23%, Sfp PPTase inh 56µM* and PLK1 PBD inh -4%.
Screening CCCN1CCN(C(=O)c2ccc(CS(=O)c3ccc(Cl)cc3)o2)CC1 (stereo not given) returned 12-LOX inh 1%, VDR inhibitor 3%, Sfp PPTase inh 21% and PLK1 PBD inh -7%.
Screening CC[C@H](C)C(=O)O[C@H]1C[C@@H](C)C=C2C=C[C@H](C)[C@H](CC[C@@H]3C[C@@H](O)CC(=O)O3)[C@H]21 returned 12-LOX inh inconclusive, VDR inhibitor 50µM*!, Sfp PPTase inh 8% and PLK1 PBD inh -13%.
Screening CC(C)c1noc(-c2cn(C3CCN(C(=O)c4cccc(Cl)c4)C3)nn2)n1 (stereo not given) returned 12-LOX inh -3%.
For O=C(c1ccc2c(c1)N(Cc1ccccc1)CCS2)N1CCCCC1 the results were 12-LOX inh inconclusive, VDR inhibitor -20%, Sfp PPTase inh 40µM* and PLK1 PBD inh -12%.
For CCCC(=O)Nc1ccc(NC(=O)Cc2ccccc2)cn1 the results were 12-LOX inh -2%, VDR inhibitor 8%, Sfp PPTase inh 8% and PLK1 PBD inh -7%.
O=C1c2ccccc2NC(c2ccc(-c3ccc(Br)cc3)o2)N1O (stereo not given) was read as 12-LOX inh 20µM*, VDR inhibitor 5%, Sfp PPTase inh -3% and PLK1 PBD inh -9%.
COc1ccc2[nH]c3c(c2c1)CCN1C(=O)C(CC(=O)NCc2ccc(OC)c(OC)c2)C[C@H](C(=O)N2CCOCC2)[C@@]31CCC1CCCC1 (stereo not given in full) was read as 12-LOX inh inconclusive, VDR inhibitor inconclusive and PLK1 PBD inh 19µM*.
Screening C=CCOc1cccc(NC(=O)c2ccc(OCC)cc2)c1 returned 12-LOX inh 13%.
For COCC(=O)NC[C@H]1CCN(Cc2sccc2C)C[C@H]1N(C)C the results were 12-LOX inh 76%.
For CC(=O)OCC1=C(C(=O)OC(C)(C)C)N2C(=O)[C@@H](NC(=O)Cc3ccccc3)[C@H]2SC1 the results were 12-LOX inh -90%, VDR inhibitor inconclusive and PLK1 PBD inh 17µM*.
CCOc1c(Cl)cc(/C=C/C(=O)O)cc1OC was read as 12-LOX inh 1%.
Screening CC(C)NC(=O)CC(c1ccccc1)c1cc(Br)ccc1O (stereo not given) returned 12-LOX inh -7%, VDR inhibitor -16%, Sfp PPTase inh 100µM* and PLK1 PBD inh -12%.
Screening C/C(CC(=O)NCc1ccco1)=N\NC(=O)C(c1ccccc1)c1ccccc1 returned 12-LOX inh -6%, VDR inhibitor -12%, Sfp PPTase inh 0% and PLK1 PBD inh -8%.
O=C(NC(Cc1ccccc1)C(=O)O)/C(=C/c1ccco1)NC(=O)c1cccc([N+](=O)[O-])c1 (stereo not given) was read as 12-LOX inh -14%, VDR inhibitor 5%, Sfp PPTase inh 7% and PLK1 PBD inh -11%.
Screening COc1ccc(N2CCN(c3nc(=S)n(-c4ccccc4)c(C)c3C(C)=O)CC2)cc1 returned 12-LOX inh 40µM*, VDR inhibitor 5%, Sfp PPTase inh 0% and PLK1 PBD inh -10%.
Screening CC1SC(=S)N(c2ccc(N(C)C)cc2)C1=O (stereo not given) returned 12-LOX inh -5%, VDR inhibitor 32µM*, Sfp PPTase inh -4% and PLK1 PBD inh inconclusive.
`Cc1ccc(N2C(=O)C(Cl)=C(Nc3c(C)n(C)n(-c4ccccc4)c3=O)C2=O)cc1` gave 12-LOX inh inconclusive, VDR inhibitor -59%, Sfp PPTase inh inconclusive and PLK1 PBD inh -28%.
Cc1c2c(nc3ccccc13)CCSC2 was read as 12-LOX inh 4.5µM*.
`O=C(NS(=O)(=O)NC(=O)c1ccccc1)c1ccccc1` gave 12-LOX inh 11µM*.
`CCOC(=O)c1ccc(NC(=O)c2cc3ccccc3o2)cc1` gave 12-LOX inh 1%, VDR inhibitor 1%, Sfp PPTase inh 79µM* and PLK1 PBD inh -2%.
For CCOC(=O)c1cc(-c2ccccc2)nn1CC1CC(c2cccnc2)=NO1 (stereo not given) the results were 12-LOX inh -6%, VDR inhibitor -6% and PLK1 PBD inh 2%.
For Cc1cc(C)c2cc(CN(CCN3CCCC3)C(=O)Nc3ccc(F)cc3)c(=O)[nH]c2c1 the results were 12-LOX inh 437%, VDR inhibitor 4%, Sfp PPTase inh 9% and PLK1 PBD inh -8%.
`COc1ccc(S(=O)(=O)Nc2ccc(-c3ccc4nncn4n3)cc2)c(OC)c1` gave 12-LOX inh inconclusive, VDR inhibitor inconclusive and PLK1 PBD inh 19µM*.
For COc1cc(NC(=O)COc2ccc3c(C)c(C)c(=O)oc3c2)cc(OC)c1OC the results were 12-LOX inh 9%.
Screening Cc1cc(=O)[nH]c(SCC(=O)NCc2ccco2)n1 returned 12-LOX inh 3%, VDR inhibitor 3%, Sfp PPTase inh -7% and PLK1 PBD inh inconclusive.
`Cn1c(=O)[nH]c2c(nc(-c3ccc(Cl)cc3)n2C)c1=O` gave 12-LOX inh -6%, VDR inhibitor 11%, Sfp PPTase inh 6% and PLK1 PBD inh -8%.
`COc1ccc2[nH]c3c(c2c1)CCN1C(=O)C(CC(=O)NCc2cccc(C(F)(F)F)c2)C[C@H](C(=O)N2CCCCC2)[C@@]31C` (stereo not given in full) gave 12-LOX inh -16%, VDR inhibitor 3% and PLK1 PBD inh 0%.
For NS(=O)(=O)c1cccc(NC(=O)CSc2nc3nc(-c4cccs4)cc(C(F)(F)F)c3c(=O)[nH]2)c1 the results were 12-LOX inh inconclusive, VDR inhibitor -14%, Sfp PPTase inh 0% and PLK1 PBD inh 34µM*.
For O=[N+]([O-])c1ccc(Sc2ccc(F)cc2)nc1 the results were 12-LOX inh -1%, VDR inhibitor -12% and PLK1 PBD inh 1%.
COc1ccc(C(=O)/C=C/c2ccc(-c3ccc(OC)cc3)o2)cc1 was read as 12-LOX inh 0.32µM*.
COc1ccc(NC(=S)Nc2ccc(OC)cc2OC)c(OC)c1 was read as 12-LOX inh inconclusive, VDR inhibitor -12%, Sfp PPTase inh inconclusive and PLK1 PBD inh 27µM*.
For Cc1ccc(CNS(=O)(=O)CCNC(=O)c2ccc3c(c2)OCO3)cc1 the results were 12-LOX inh -4%, VDR inhibitor -8% and PLK1 PBD inh -7%.
`CC1CC1c1ccc(/C=C/C(=O)N(Cc2ccccc2)C2CC2)o1` (stereo not given) gave 12-LOX inh 8.9µM*.
